# HT1080-NT tox = qHTS for induction of synthetic lethality in tumor cells producing 2HG: qHTS for the HT-1080-NT fibrosarcoma cell line; HT-1080-NT fibrosarcoma viability, CellTiter-Glo ATP luminescence, 48 h; Potency, µM (titrated, usually from 46.1 µM), for the others: at the top dose activity, negative = less viability, actives largely listed as cytotoxic; 1.6% of 360,000 active;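 note: NT is the 2HG producing partner of a matched IDH1 knockdown line; 0% = DMSO-treated cells and -100% = media-only wells without cells; nearly all actives have a fitted effect of over 55% in size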
#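 Viability by CellTiter-Glo luminescence after 48 h compound exposure at 37C of HT-1080-NT cells (750/well, RPMI, 5% FBS). % activity scaled between DMSO wells and medium-only wells, then curve-fitted and categorized by curve class.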
# HepG2 viability = qHTS for Inhibitors of TGF-b: Cytotox Counterscreen. Potency, µM (series often up to 46.1 µM), inactives show at the top dose activity change, negative = cytotoxicity, actives largely listed as cytotoxic. 0.76% of 410,000 active. HepG2 CAGA-GFP viability, ATP luminescence, 18 h. AID 588856, 2011
#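 CellTiter-Glo luminescence gave cytotoxicity after 18 hours at 37 degrees C. The cells were HepG2 CAGA-GFP in 1% FBS DMEM, stimulated with 500 pg/mL TGF-beta after compound addition. %Activity was normalised to no-cell wells (complete cell-killing) and DMSO (no toxicity), and curves were fitted and classified.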
# TGFb inhibitor = qHTS for Inhibitors of TGF-b; HepG2 CAGA-GFP TGF-b/SMAD3 reporter, GFP fluorescence, 18 h; TGF-beta stimulated, 500 pg/mL final; Potency, µM (titrated, usually from 46.1 µM), for the others: at the top dose activity, negative = inhibition, usual class: inhibitors; 1.2% of 410,000 active; note: % is set by controls: 0 for no effect and ±100 for the full control effect; nearly all actives have a fitted effect of over 65% in size
#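 Read-out: total well GFP (ex488/em500-530) summed from mean per-cell fluorescence. Cells: HEPG2 CAGA-GFP, 1% FBS DMEM, 18 h at 37 degrees C with 500 pg/mL final TGF-beta. Unstimulated wells served as the full-inhibition control; stimulated DMSO wells = 0%.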
# HT1080 IDH1KD tx = qHTS for induction of synthetic lethality in tumor cells producing 2HG: qHTS for the HT-1080-IDH1KD cell line; HT-1080 IDH1 knockdown viability, ATP luminescence, 48 h; Potency, µM (top dose mostly 46.1 µM), for inactives: at the highest dose activity, negative = toxicity, hits mostly cytotoxic; 2% of 360,000 active;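 note: 0% = DMSO wells and -100% = cell-free medium wells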
#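 HT-1080-IDH1KD cells (IDH1 knocked down), 750/well in RPMI with 5% FBS, treated with compound 48 h at 37 degrees C. Viability by CellTiter-Glo luminescence, normalised to DMSO and no-cell wells; concentration-response curves classed.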
# DT40 TDP1 CPT = qHTS for Inhibitors of human tyrosyl-DNA phosphodiesterase 1 (TDP1): qHTS in cells in presence of CPT. 12% of 420,000 active. AID 686979, 2013. chicken DT40 Tdp1-/-;hTDP1 cells + 20 nM CPT, ATP luminescence, 48 h. Potency, µM (highest dose often 46.2 µM), for the others: top-dose activity change, negative = growth inhibition, actives largely listed as inhibitors; note: % is set by controls: 0 for no effect and ±100 for the full control effect; nearly all actives have a fitted effect of over 55% in size
#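 Cell growth measured by CellTiter-Glo luminescence after a minimum 48 h, 37 C compound exposure with 20 nM CPT in Tdp1-knockout DT40 cells stably expressing hTDP1, seeded 400/well; qHTS titration format.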
# TDP1 cell noCPT = qHTS for Inhibitors of human tyrosyl-DNA phosphodiesterase 1 (TDP1): qHTS in cells in absence of CPT. DT40 Tdp1-/- hTDP1 cells, no CPT, ATP luminescence, 48 h. Potency, µM (titrated, usually from 46.2 µM), for the others: at the top dose activity change, negative = growth inhibition, usual class: inhibitors. 15% of 420,000 active; note: % is set by controls: 0 for no effect and ±100 for the full control effect; nearly all actives have a fitted effect of over 55% in size
#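 Stably hTDP1-transfected Tdp1-null chicken DT40 cells were treated with library compounds minus camptothecin and grown for at least 48 hr at 37 °C, after which cellular ATP was quantified by luminescence.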
# Starred values were filed as active, the others as inactive; ? = inconclusive; . = not tested or not shown; [ ] = remark or other dose. Compounds with a hit are over-represented: about 17% of the library has one in this group of screens. Calls come from the whole dose curve; as a rule, active = well fitted curve in the direction sought with a large enough effect; inconclusive = small, poorly fitted or top-dose-only effect, or another doubt; inactive = no such curve, though single readings can be large; an effect the other way counts as inactive or inconclusive. Potency is the fitted concentration of half-maximal effect.
SMILES,HT1080-NT tox,HepG2 viability,TGFb inhibitor,HT1080 IDH1KD tx,DT40 TDP1 CPT,TDP1 cell noCPT
O=C1C(Cl)=C(Nc2cccc(O)c2)C(=O)N1Cc1ccccc1,?,23.1%,?,?,23.1µM*,?
CCc1c(N)nc(N)nc1Nc1ccc(C)c(C)c1,-14.8%,6.0%,-3.5%,-22.6%,?,14.6µM*
O=C(O)/C=C/C(=O)Nc1ccccc1SC(F)(F)F,11.6%,3.3%,0.7%,8.3%,7.31µM*,20.6µM*
COc1ccc(S(=O)(=O)Nc2c(C)n(C)n(-c3ccccc3)c2=O)cc1C(=O)O,8.4%,15.4%,-19.1%,-1.1%,-2.8%,14.1%
COC(=O)c1ccc(C(=O)OC)c(NC(=O)c2cnn3c(C(F)F)cc(-c4ccc(C)cc4)nc23)c1,.,-14.0%,-2.1%,.,-19.3%,1.2%
CC(/C=C/c1ccc(Cl)o1)=C\C(=O)O,3.1%,2.1%,-2.2%,18.0%,-6.8%,-4.1%
COc1ccc(Nc2ncnc3scc(-c4ccc(F)cc4)c23)cc1,.,-39.0%,?,.,?,?
C[C@H]1COC(=O)[C@@H](CC(=O)OC(C)(C)C)C/C=C\C[C@H](CC(=O)NCCO)C(=O)N1,18.6%,-12.7%,0.2%,6.6%,2.4%,-10.3%
c1ccc2c(c1)CCN(c1nc(CN3CCOCC3)nc3sc4c(c13)CCCC4)C2,-14.6%,-20.2%,?,-21.8%,23.1µM*,16.4µM*
CCOC(=O)c1ccccc1NC(=O)COC(=O)C1CCCC1,17.6%,7.5%,0.5%,?,-18.2%,-4.1%
COc1ccc(/C=N/NC(=O)c2ccncc2)cc1CSc1nc2ccccc2s1,-17.3%,-11.8%,-19.8%,-20.1%,?,?
CCn1c(SCC(=O)N2CCN(c3ccccc3)CC2)nnc1-c1ccoc1C,-3.2%,-12.6%,-21.7%,-24.6%,-7.3%,-9.5%
COc1ccc(-c2cnc3c(NC=O)cc(-c4ccc(F)cc4)cn23)cc1OC,?,2.2%,?,?,0.0058µM*,0.013µM*
C[C@H]1CN([C@@H](C)CO)C(=O)c2cccc(NC(=O)Nc3ccc(C(F)(F)F)cc3)c2O[C@@H]1CN(C)S(=O)(=O)c1ccc(Cl)cc1,?,-87.7%,?,25.9µM*,7.31µM*,8.2µM*
C=CCn1cccc(/C=C/C(=O)c2ccc(C(C)(C)C)cc2)c1=S,?,-108.4%,?,-18.7%,7.31µM*,7.31µM*
O=C(CCCn1c(=O)c2cccn2c2cccnc21)NCc1cccc(Br)c1,-26.1%,-0.9%,0.5%,0.0%,?,?
Cc1cc(C)nc(N/N=C/c2ccc(N3CCOCC3)cc2)n1,9.3%,-1.0%,-2.9%,2.4%,?,-16.0%
CCC(C)Sc1ccc([C@H]2N[C@@](C)(C(=O)OC)[C@H]3C(=O)N(C)C(=O)[C@@H]23)cc1 (stereo partly drawn),10.1%,-4.4%,5.7%,8.0%,-29.0%,?
CCCCc1cc(=O)oc2c(CN(C)C)c(O)ccc12,-10.3%,-10.4%,-4.5%,-11.0%,-8.2%,-20.3%
O=S(=O)(Nc1cccc(Cl)c1)c1ccc(-n2cccn2)cc1,-6.9%,-32.5%,?,-1.6%,-29.5%,?
COc1cccc(CN2CCC(c3nnc(SCC4CCCO4)n3C)CC2)c1O (stereo not drawn),.,.,.,.,-3.5%,0.6%
Cc1c(O)ccc2c1OC(C)(C)CC2,14.4%,.,.,14.5%,5.62µM*,3.98µM*
CCCN1C(=O)C(O)(C2CC(=O)CC(C)(C)O2)c2ccccc21 (stereo not drawn),-1.6%,-15.2%,7.5%,9.6%,5.8µM*,5.8µM*
O=C(CSc1nc(-c2ccccc2)cc(=O)[nH]1)N1CCc2ccccc21,-15.4%,-83.8%,-0.7%,?,20.6µM*,16.4µM*
Cc1ccc(C(=O)N[C@H](C(=O)Nc2cccc(S(=O)(=O)N3CCOCC3)c2)C(C)C)cc1,-2.8%,-15.2%,-2.8%,8.2%,-8.8%,?
SMILES,HT1080-NT tox,HepG2 viability,TGFb inhibitor,HT1080 IDH1KD tx,DT40 TDP1 CPT,TDP1 cell noCPT
Cc1ccc(-c2nc(C)c(CCNS(=O)(=O)c3ccc(F)c(C(F)(F)F)c3)s2)cc1,.,-88.6%,?,.,.,.
C(=N\Nc1nc(-c2ccccc2)cs1)/c1ccco1,-12.7%,27.0%,1.0%,-14.2%,20.6µM*,14.6µM*
CCCOCc1cc(CN2CCN(c3ccccc3OC)CC2)c(O)c2ncccc12,.,11.2µM*,2µM*,.,4.61µM*,2.91µM*
COc1ccccc1CNC(=O)Cc1csc2nc(-c3ccc(Cl)cc3)cn12,.,-7.6%,-24.5%,.,?,?
CCOC(=O)CSc1nc2ccccc2c(=O)n1-c1cccc(C)c1,.,-14.3%,?,.,-23.0%,?
COc1ccc(CN2CC[C@H]3C=CC[C@@H](C(=O)Nc4nccs4)[C@H]3C2=O)cc1OC,.,47.0%,21.2%,.,-19.4%,-6.4%
O=C(CC1CCCC1)Nc1ccc(Cl)c(S(=O)(=O)N2CCOCC2)c1,-29.9%,-24.1%,?,-6.9%,?,16.4µM*
Cn1c2ccccc2c2c(C(=O)N3CCN(c4cccc(C(F)(F)F)c4)CC3)cn(C3CCCCC3)c(=O)c21,.,-18.8%,?,.,?,16.4µM*
Cc1cc(CNC(=O)c2ccc3nc(Cc4ccccc4F)oc3c2)nn1C,13.4%,0.1%,-11.2%,13.2%,?,?
COc1ccc(O)c(CN2CCCN(c3nc(C)c4cc(C)c(C)cc4n3)CC2)c1,.,.,.,.,-0.7%[9.04 µM],-14.3%
COc1ccc(-c2nc3ccccc3[nH]2)cc1,10µM*,7.94µM*,8.1%,11.2µM*,10.3µM*,13µM*
COc1ccc(-c2noc(CSc3nnc(Cc4ccccc4)n3-c3ccc(F)cc3)n2)cc1,.,-36.4%,15.8µM*,.,?,16.4µM*
Cc1cccc(CNc2nc(-c3ccc4c(c3)OCO4)nc3ccccc23)c1,.,.,.,.,?,23.1µM*
CCOc1cc(N2CCOCC2)c(OCC)cc1NC(=O)c1cc(S(=O)(=O)N2CCOCC2)ccc1Cl,2.7%,2.8%,?,-3.4%,-109.8%,-102.7%
Cc1cc(C(=O)NN)c(C)o1,-21.5%,-22.2%,-13.9%,4.1%,1.2%,11.3%
CCCCSC(=S)NC1CCS(=O)(=O)C1 (stereo not drawn),-28.8%,-47.7%,-1.9%,?,9.2µM*,11.6µM*

# High-throughput results (PubChem)
